MEX-5 binding – C. elegans MEX-5 TCR-2 RNA binding activity. hit rate 0.38% among 300,000. Q9XUB2. AID 1832. activity score (negative = inhibition of binding), % at 10 µM. MEX-5/FITC-TCR2 RNA binding, fluorescence polarization; active compounds read low;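 active = inhibition past about -25% in most replicates, and total fluorescence under double the plate's negative control median, limit read from the data; inconclusive = replicates evenly split on the limit, or fluorescence at least double controls; inactive = too little inhibition in most replicates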;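 note: 0% = DMSO and -100% = 5 µM competing unlabeled TCR2 RNA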
LANA DNA inh – inhibitors of KSHV LANA C-terminal domain DNA binding | hit rate 0.078% among 340,000 | MBP-C-LANA/FAM-LBS DNA binding, fluorescence polarization | inhibition, % at 9 µM;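 active = highest replicate inhibition at or above 60% at 9 µM, even if other replicates fall short; inactive = all replicates below 60% inhibition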;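 note: 0% = neutral control wells and 100% = 4 µM acridine orange control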
Keap1-Nrf2 PPI – Keap1-Nrf2 (human) interaction inhibition; inhibition, % at 9.4 µM; Keap1 Kelch-Nrf2 peptide fluorescence polarization, 1536-well; hit rate 0.15% among 340,000; Q14145; AID 504523; in the data active = inhibition above about 12%; inconclusive = no clear call, values can overlap the other calls; inactive = below about 7.3%;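 note: human Keap1 Kelch domain with fluorescein labeled Nrf2 9mer peptide probe; 0% = neutral control wells and 100% = peptide positive control; higher means more block of Keap1 binding to Nrf2 peptide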
Target sequence (Q14145 whole entry, looked up, the tested form may be a part): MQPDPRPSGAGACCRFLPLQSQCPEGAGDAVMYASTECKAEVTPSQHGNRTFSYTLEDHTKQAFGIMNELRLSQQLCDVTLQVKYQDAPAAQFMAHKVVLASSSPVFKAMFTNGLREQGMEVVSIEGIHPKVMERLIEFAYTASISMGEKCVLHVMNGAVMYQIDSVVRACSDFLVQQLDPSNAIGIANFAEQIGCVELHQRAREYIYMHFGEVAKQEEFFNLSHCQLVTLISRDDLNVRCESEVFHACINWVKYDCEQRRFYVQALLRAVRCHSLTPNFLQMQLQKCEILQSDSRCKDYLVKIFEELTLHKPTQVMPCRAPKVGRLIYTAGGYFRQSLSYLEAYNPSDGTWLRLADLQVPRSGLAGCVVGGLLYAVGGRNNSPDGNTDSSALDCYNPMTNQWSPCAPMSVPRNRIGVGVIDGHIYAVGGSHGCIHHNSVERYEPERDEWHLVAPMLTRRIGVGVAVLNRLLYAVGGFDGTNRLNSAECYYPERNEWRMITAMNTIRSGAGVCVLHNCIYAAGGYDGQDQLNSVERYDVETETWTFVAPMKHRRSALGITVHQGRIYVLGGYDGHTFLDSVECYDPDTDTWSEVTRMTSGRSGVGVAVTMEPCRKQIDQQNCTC
BCLXL inh – blocks human Bcl-xL binding to Bim BH3 peptide; Q07817; GST-Bcl-xL / FITC-Bim BH3 peptide fluorescence polarization; inhibition, % at 10.9 µM; hit rate 0.7% among 320,000;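 active = inhibition above the mean of all tested compounds plus 3 SD, cutoff set per campaign, cut at about 30% in these data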;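 note: 0% = DMSO wells and 100% = unlabeled Bim-BH3 peptide competitor; inhibitors lower millipolarization by displacing the labeled peptide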
GLD-1 RNA inh – GLD-1-TGE RNA interaction inhibition (C. elegans) | Q17339 | purified GLD-1 + fluorescein TGE RNA, fluorescence polarization | inhibition, % at 5.96 µM | hit rate 0.44% among 320,000;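 active = percent inhibition above a per-plate cutoff, the plate mean of test compounds plus 3 SD, cut at about 30% in these data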;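 note: 0% = DMSO wells with GLD-1 and probe and 100% = wells lacking GLD-1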
E coli Lon inh – E. coli protease La inhibition. AID 602123. hit rate 0.42% among 360,000. P0A9M0. inhibition, % at 7.94 µM. purified E. coli Lon protease, fluorescence polarization; in the data active = inhibition above about 13%, passing the limit was not always enough;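 note: 0% = enzyme with probe and DMSO and 100% = no enzyme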
E coli Lon conf – confirmation of E. coli Lon protease inhibitors | shares compounds with E coli Lon inh | hit rate 31% among 1,400 | inhibition, % at 7.94 µM | purified E. coli Lon, fluorescence polarization | AID 602230; in the data active = inhibition above about 16%;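 note: 0% = enzyme with probe and DMSO and 100% = no enzyme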
The depositor's hits bear a star; ? = inconclusive; . = no result given; + = active, no number. Shown are actives, neighbours in structure and some others; about 1.2% of the full set was active somewhere.

SMILES | MEX-5 binding | LANA DNA inh | Keap1-Nrf2 PPI | BCLXL inh | GLD-1 RNA inh | E coli Lon inh | E coli Lon conf
O=C(C(=Cc1ccccc1)CN1CCCCC1)c1ccccc1 | . | -1 | -10 | . | . | -2 | .
CCN(CC(=O)Nc1c(F)cccc1F)C(=O)c1ccc2c(c1)OCCO2 | -1 | 2 | 2 | -14 | -2 | 3 | .
CC1(C)CC(=O)C2=C(C1)Nc1cc3c(cc1C2c1ccc2c(c1)OCO2)OCO3 (stereo not given) | 3 | 1 | -1 | 4 | 5 | -7 | .
O=C1c2sccc2-c2cccc3cccc1c23 | . | . | . | . | . | 54* | 30*
CCc1nnc(NC(=O)C2c3ccccc3Oc3ccccc32)s1 | 3 | -2 | -6 | 0 | 5 | 19* | -32
CSCCC(NC(=O)c1ccc(Cl)cc1)C(=O)OCC(=O)Nc1ccc(C#N)cc1 (stereo not given) | . | 1 | 1 | 1 | 7 | 35* | 1
O=C(COC(=O)CCNS(=O)(=O)c1ccccc1)NC(=O)c1ccccc1 | -2 | 4 | 5 | -11 | 4 | -10 | .
O=C1NC2=C(C(=O)CCC2)C(c2ccccc2[N+](=O)[O-])N1 (stereo not given) | -10 | 8 | 0 | 51* | 24 | 25* | -7
Oc1cc(CNCc2ccccc2)c(O)cc1CNCc1ccccc1 | . | 4 | -1 | . | . | 52* | 12
CC1C(=O)C(C)C(c2ccco2)NC1c1ccco1 (stereo not given) | -2 | 2 | 1 | 0 | -2 | 24* | -5
CC1/C(=N/O)CC(c2ccco2)NC1c1ccco1 (stereo not given) | 0 | 2 | -1 | -1 | -1 | -6 | .
CSC(=NCc1ccc(F)cc1)NS(=O)(=O)c1cccs1 | -1 | -3 | 5 | 8 | 3 | -14 | .
Cc1ccc(-c2[nH]c3cc(C(N)=O)ccc3c(=O)c2O)cc1 | -70* | 0 | 0 | 9 | 1 | 76* | 46*
O=[N+]([O-])c1cccc(C(=S)N2CCN(c3ccc(F)cc3)CC2)c1 | 0 | 0 | -2 | 38* | 20 | 56* | 1
CCCCOc1nc2ccccc2nc1C(C#N)S(=O)(=O)c1ccccc1 (stereo not given) | -1 | 1 | 4 | 3 | 2 | -16 | .
CC(C)(C)c1ccccc1NC(=O)CN1C(=O)NC(Cc2ccccc2)C1=O (stereo not given) | 2 | . | . | -9 | 6 | -1 | .
CN(C)c1ccc2nc3ccc(=O)cc-3sc2c1 | . | . | . | . | . | 40* | 44*
COc1ccc(N2C(=O)c3cccc4c(N(C)CCO)ccc(c34)C2=O)cc1 | ? | 33 | -2 | . | . | 67* | 22*
COc1c(O)cccc1[C@H](O)C1CCN(CCc2ccc(F)cc2)CC1 | -39* | 17 | 4 | 50* | 66* | 71* | 13
O=S(=O)(c1cccc(-c2csc(-c3cccnc3)n2)c1)N1CCCCC1 | 1 | 2 | 1 | 8 | 5 | -4 | .
Cc1cc(Cl)ccc1OC(C)C(=O)NN=C1CCCCCC1 (stereo not given) | 1 | 0 | 2 | 1 | 7 | 21* | -5
CCN(CC)c1ccc(/C=N/N2C(=O)c3ccccc3C2=O)c(O)c1 | -1 | -1 | 0 | 0 | -8 | -5 | .
O=C(CC12CC3CC(CC(Br)(C3)C1)C2)Nc1cccc(S(=O)(=O)NC2=NCCC2)c1 | 1 | -2 | -3 | -4 | -3 | 16* | 2
O=C1CC(c2cccc(O)c2)Oc2ccccc21 (stereo not given) | . | -4 | -2 | -1 | 4 | 13 | .
Cc1ccc2sc(N(CCCN(C)C)C(=O)c3ccc(Br)s3)nc2c1C | -1 | -1 | 3 | 2 | -3 | 2 | .
SMILES | MEX-5 binding | LANA DNA inh | Keap1-Nrf2 PPI | BCLXL inh | GLD-1 RNA inh | E coli Lon inh | E coli Lon conf
COc1cc(NC(=O)c2ccccc2F)ccc1NC(=O)c1cc2ccccc2o1 | -1 | 0 | 1 | . | . | 16* | 3
CCOC(=O)CSc1nc2ccc(C)cc2cc1C#N | 1 | -1 | -2 | 26 | 1 | -3 | .
Cn1c(-c2ccccc2)c(CCO)c2ccccc21 | -1 | 2 | -2 | 6 | 3 | 32* | -7
COc1ccc(OC)c(-c2c[n+](=O)c3c(n2[O-])CCCC3)c1 | -1 | 0 | 0 | 2 | 8 | -5 | .
CNc1c2cccc(C)c2nc2c(C(=O)NCCN(C)C)cccc12 | . | 61* | 0 | . | . | 178* | 195*
CCCOc1c(Br)cc(C(=O)OCc2cc(=O)n3ccsc3n2)cc1OC | . | 0 | -1 | . | . | 1 | .
CCOc1ccccc1-c1cc(NC)ncn1 | . | . | . | . | . | -13 | .
FC(F)(F)c1nc2nc(Cl)c(Cl)nc2n1CCCN1CCOCC1 | . | . | . | . | . | 31* | 9
CC1(C)CC(=O)C(C(=S)Nc2ccccc2)=C(NC2CC(C)(C)NC(C)(C)C2)C1 | 1 | -1 | -4 | 1 | 5 | 59* | -1
Nc1nc(NCCOCCO)nc(NC2CCCCC2)c1[N+](=O)[O-] | 2 | -1 | -9 | 4 | -4 | 6 | .
Cc1c2ccccc2nc2c(F)c(N(C)C)c(F)c(F)c12 | -5 | 5 | -2 | 114* | 99* | 117* | +
O=C1CC(C(=O)Nc2ccccc2C(=O)O)C(c2ccccc2)O1 (stereo not given) | -1 | 0 | -8 | 5 | -4 | 19* | -12
O=C(NNC(=O)C1CCC1)c1ccccc1F | 1 | 0 | -3 | -1 | -2 | 14 | .
COCCNC(=O)c1cc2c(c(-c3cccc(C#Cc4ccc(OC)c(OC)c4)c3)n1)[C@@H](CCO)N(S(=O)C(C)(C)C)C2 (stereo not given in full) | . | . | . | . | . | -16 | .
Cc1ccccc1NC(=O)Cc1nc(COC(=O)CCc2ccccc2)cs1 | . | 1 | -4 | -6 | 4 | 9 | .
CCCNC(=O)c1ccc2c(=O)c(O)c(-c3ccc(OC)cc3)[nH]c2c1 | -6 | 3 | -1 | 9 | 7 | 172* | 112*
O=C(OCc1c(F)cccc1Cl)c1cc([N+](=O)[O-])ccc1N1CCOCC1 | 0 | 1 | -4 | 3 | 8 | -4 | .
O=C(OCc1nnc(-c2ccccc2)o1)c1cc(S(=O)(=O)N2CCOCC2)ccc1F | -2 | -1 | 0 | -3 | 9 | -6 | .
CCOC(=O)/C=c1\s/c(=C\c2ccc(C)cc2)c(=O)n1CC(=O)NCc1ccco1 | -3 | -5 | 0 | 9 | 3 | 24* | -2
COc1ccc(COCC(O)CN2CCN(S(=O)(=O)c3ccc(C(C)C)cc3)CC2)cc1 (stereo not given) | . | -4 | -6 | 7 | -5 | -10 | .
Cc1c2cc(O)c(=O)cc-2oc2cc(O)c(O)cc12 | ? | 164* | 121* | 107* | 185* | 48* | 196*

Screens deposited in PubChem BioAssay by several laboratories.
